Measured values published in PubChem BioAssay AID1159580 (chemical genetic matrix, 2015).
About 2,000 (36%) of roughly 5,500 compounds were called active. About 18% were inconclusive and are not listed. No stated cut-off is given here; in the data, active means normalized growth mostly below about 0.91 (no sharp cut-off); inconclusive means no clear call, values can overlap the other calls; inactive means mostly above about 0.92. This is one part of the list.

Test: chemical genetic growth profiling, strain panel (AID 1159580);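 further: tested at 20 µM; growth read once vehicle control cultures reached saturation at 30 °C; 1 = growth at the plate median or of vehicle wells; lower values mean less growth of the strain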
Conditions: growth OD

Measured: normalized growth

C[C@]12C=CC(=O)C=C1CCC1C2[C@@H](O)C[C@@]2(C)C1CC[C@]2(O)C(=O)CO (stereo not given in full)
inactive: S. cerevisiae deletion strains, locus YJR075W, strain HOC1, active compounds read low 0.993 | S. cerevisiae deletion strains, locus YKL009W, strain mrt4, active compounds read low 0.976 | S. cerevisiae deletion strains, locus YKL068W, active compounds read low 0.991 | S. cerevisiae deletion strains, locus YKL085W, strain MDH1 (second series), active compounds read low 0.98 | S. cerevisiae deletion strains, locus YKL085W, strain MDH1, active compounds read low 0.98 | S. cerevisiae deletion strains, locus YKL160W, strain elf1, active compounds read low 0.981 | S. cerevisiae deletion strains, locus YKL190W, strain CNB1, active compounds read low 0.996 | S. cerevisiae deletion strains, locus YKR001C, strain vps1, active compounds read low 0.991 | S. cerevisiae deletion strains, locus YKR026C, strain gcn3, active compounds read low 0.997 | S. cerevisiae deletion strains, locus YKR091W, strain srl3, active compounds read low 0.999 | S. cerevisiae deletion strains, locus YLL001W, strain dnm1, active compounds read low 0.978 | S. cerevisiae deletion strains, locus YLL026W, active compounds read low 0.995 | S. cerevisiae deletion strains, locus YLL041C, strain sdh2, active compounds read low 0.989 | S. cerevisiae deletion strains, locus YLR027C, strain aat2, active compounds read low 0.995 | S. cerevisiae deletion strains, locus YLR039C, strain RIC1, active compounds read low 0.974 | S. cerevisiae deletion strains, locus YLR058C, strain SHM2, active compounds read low 0.994 | S. cerevisiae deletion strains, locus YLR102C, strain apc9, active compounds read low 0.98 | S. cerevisiae deletion strains, locus YLR113W, strain HOG1, active compounds read low 1.01 | S. cerevisiae deletion strains, locus YLR221C, strain rsa3, active compounds read low 1.01 | S. cerevisiae deletion strains, locus YLR258W, strain gsy2, active compounds read low 0.991 | S. cerevisiae deletion strains, locus YLR262C, strain YPT6 (second series), active compounds read low 0.992 | S. cerevisiae deletion strains, locus YLR262C, strain YPT6, active compounds read low 0.991 | S. cerevisiae deletion strains, locus YLR268W, strain sec22, active compounds read low 0.948 | S. cerevisiae deletion strains, locus YLR320W, strain mms22, active compounds read low 0.97 | S. cerevisiae deletion strains, locus YLR330W, strain CHS5, active compounds read low 0.99 | S. cerevisiae deletion strains, locus YLR342W, strain FKS1 (second series), active compounds read low 0.979 | S. cerevisiae deletion strains, locus YLR342W, strain FKS1, active compounds read low 0.997 | S. cerevisiae deletion strains, locus YLR357W, strain rsc2, active compounds read low 0.989 | S. cerevisiae deletion strains, locus YLR370C, strain arc18, active compounds read low 0.988 | S. cerevisiae deletion strains, locus YLR371W, strain rom2, active compounds read low 0.964 | S. cerevisiae deletion strains, locus YLR384C, strain iki3, active compounds read low 0.991 | S. cerevisiae deletion strains, locus YLR418C, strain cdc73, active compounds read low 0.98 | S. cerevisiae deletion strains, locus YML016C, strain PPZ1, active compounds read low 0.988 | S. cerevisiae deletion strains, locus YML032C, strain rad52, active compounds read low 0.972 | S. cerevisiae deletion strains, locus YML120C, strain ndi1, active compounds read low 0.984 | S. cerevisiae deletion strains, locus YML124C, strain tub3, active compounds read low 0.989 | S. cerevisiae deletion strains, locus YMR058W, strain fet3, active compounds read low 0.996 | S. cerevisiae deletion strains, locus YMR078C, strain ctf18, active compounds read low 0.974 | S. cerevisiae deletion strains, locus YMR125W, strain sto1, active compounds read low 0.99 | S. cerevisiae deletion strains, locus YMR129W, active compounds read low 0.993 | S. cerevisiae deletion strains, locus YMR205C, strain PFK2, active compounds read low 0.998 | S. cerevisiae deletion strains, locus YMR223W, strain ubp8, active compounds read low 1 | S. cerevisiae deletion strains, locus YMR231W, strain pep5, active compounds read low 0.991 | S. cerevisiae deletion strains, locus YMR307W, strain GAS1, active compounds read low 0.893 | S. cerevisiae deletion strains, locus YNL067W, strain RPL9B, active compounds read low 1 | S. cerevisiae deletion strains, locus YNL071W, strain lat1, active compounds read low 1 | S. cerevisiae deletion strains, locus YNL128W, strain TEP1, active compounds read low 0.983 | S. cerevisiae deletion strains, locus YNL183C, strain NPR1, active compounds read low 0.973 | S. cerevisiae deletion strains, locus YNL209W, strain ssb2, active compounds read low 0.998 | S. cerevisiae deletion strains, locus YNL233W, strain BNI4, active compounds read low 0.996 | S. cerevisiae deletion strains, locus YNL248C, strain rpa49, active compounds read low 0.993 | S. cerevisiae deletion strains, locus YNL250W, strain rad50, active compounds read low 0.967 | S. cerevisiae deletion strains, locus YNL271C, strain bni1, active compounds read low 0.982 | S. cerevisiae deletion strains, locus YNL298W, strain CLA4, active compounds read low 0.98 | S. cerevisiae deletion strains, locus YNL307C, strain MCK1, active compounds read low 0.979 | S. cerevisiae deletion strains, locus YNL322C, strain KRE1 (second series), active compounds read low 1 | S. cerevisiae deletion strains, locus YNL322C, strain KRE1, active compounds read low 0.993 | S. cerevisiae deletion strains, locus YNR049C, strain mso1, active compounds read low 0.995 | S. cerevisiae deletion strains, locus YNR052C, strain pop2, active compounds read low 0.988 | S. cerevisiae deletion strains, locus YOL006C, strain TOP1, active compounds read low 1.04 | S. cerevisiae deletion strains, locus YOL012C, strain htz1 0.96 | S. cerevisiae deletion strains, locus YOL147C, strain pex11, active compounds read low 0.983 | S. cerevisiae deletion strains, locus YOR001W, strain rrp6, active compounds read low 0.975 | S. cerevisiae deletion strains, locus YOR061W, strain CKA2, active compounds read low 0.986 | S. cerevisiae deletion strains, locus YOR069W, strain VPS5, active compounds read low 0.99 | S. cerevisiae deletion strains, locus YOR070C, strain gyp1, active compounds read low 1 | S. cerevisiae deletion strains, locus YOR080W, strain dia2, active compounds read low 0.997 | S. cerevisiae deletion strains, locus YOR083W, strain WHI5, active compounds read low 0.973 | S. cerevisiae deletion strains, locus YOR106W, strain vam3, active compounds read low 0.977 | S. cerevisiae deletion strains, locus YOR136W, strain idh2, active compounds read low 0.987 | S. cerevisiae deletion strains, locus YOR144C, strain elg1, active compounds read low 0.987 | S. cerevisiae deletion strains, locus YOR184W, strain ser1, active compounds read low 0.978 | S. cerevisiae deletion strains, locus YOR231W, strain MKK1, active compounds read low 1.01 | S. cerevisiae deletion strains, locus YOR265W, strain rbl2, active compounds read low 0.996 | S. cerevisiae deletion strains, locus YOR270C, strain vph1, active compounds read low 0.989 | S. cerevisiae deletion strains, locus YOR290C, strain snf2, active compounds read low 0.997 | S. cerevisiae deletion strains, locus YOR316C, strain cot1, active compounds read low 0.983 | S. cerevisiae deletion strains, locus YPL051W, strain arl3, active compounds read low 0.995 | S. cerevisiae deletion strains, locus YPL055C, strain LGE1, active compounds read low 1.01 | S. cerevisiae deletion strains, locus YPL078C, strain atp4, active compounds read low 0.974 | S. cerevisiae deletion strains, locus YPL106C, strain sse1, active compounds read low 1.02 | S. cerevisiae deletion strains, locus YPL240C, strain hsp82, active compounds read low 1 | S. cerevisiae deletion strains, locus YPL241C, strain CIN2, active compounds read low 0.993 | S. cerevisiae deletion strains, locus YPL256C, strain CLN2, active compounds read low 1.02 | S. cerevisiae deletion strains, locus YPR119W, strain clb2, active compounds read low 0.979 | S. cerevisiae deletion strains, locus YPR141C, strain kar3, active compounds read low 0.981 | S. cerevisiae deletion strains, locus YPR163C, strain tif3, active compounds read low 0.98 | S. cerevisiae deletion strains, locus YPR167C, strain met16, active compounds read low 0.982 | S. cerevisiae deletion strains, strain wtn01, active compounds read low 0.983 | S. cerevisiae strains, strain wild type, active compounds read low 0.991
